From PubChem BioAssay (NCATS) come the findings set out here.

A short description of experiment [1]: qHTS Assay for Identifying Gametocytocidal Compounds (AID 743244). Further: potency means the concentration at half of the fitted maximal effect.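 On max response: on the % scale 0 is the no-effect control and ±100 the full control effect; actives lower the fluorescent signal which means gametocytes are killed.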 Conditions: P. falciparum 3D7 stage III-V gametocytes, alamarBlue, 72 h; max response: stronger effect = lower value. In short, it runs like this: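 P. falciparum 3D7 stage III–V gametocytes (20,000 cells/well) were exposed to compounds for 72 h at 37 °C, 5% CO2. AlamarBlue was then added for 24 h; decreased resorufin fluorescence (Ex 525/Em 598 nm) indicated loss of viability.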
On the technique in general: Quantitative high-throughput screening tests each substance at several concentrations.

Experiment [2] has as its target T1, Hexokinase-4 (Homo sapiens) + Glucokinase regulatory protein (Homo sapiens) (UniProt P35557+Q14397). The experiment can be described thus: qHTS assay for inhibitors of recombinant human GCK-GKRP interaction: ADP-Glo assay (AID 743206).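 Further: plate controls were DMSO plus enzyme for no effect and no enzyme for full effect.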 The essentials:
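GST-GCK and FLAG-GKRP (15 nM each in the dispensed mix, with 2 uM S6P) react with 0.4 mM ATP and 5 mM glucose (final) in Hepes pH 7.6 for 60 min at room temperature. ADP is measured by ADP-Glo luminescence.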

The target of experiment [3] is T1, Hexokinase-4 (Homo sapiens) + Glucokinase regulatory protein (Homo sapiens). Put plainly: qHTS assay for inhibitors of recombinant human GCK-GKRP interaction: HTRF assay (AID 743207).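 Further: 0% = DMSO with GCK present and -100% = DMSO wells lacking GCK.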 In short, it runs like this: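 HTRF read-out (ex 320 nm; 615/665 nm emission) after 60 min RT equilibration of 5 nM GST-GCK, 5 nM FLAG-GKRP, 2 uM S6P, compound and anti-FLAG/anti-GST detection antibodies; signal normalized between DMSO wells with and without GCK.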

Experiment [4] in a line: qHTS profiling for inhibitors of Plasmodium falciparum (3D7) proliferation (AID 743322; call rule not given here;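 further: infected erythrocytes exposed to compound for 72 h before lysis; 100% = DMSO vehicle wells and 0% = 0.29 µM artemisinin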). Conditions: P. falciparum 3D7 proliferation; at 28.7 µM (top of the series). In short, it runs like this: (§1)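 Erythrocytes infected with P. falciparum (0.3% parasitemia, 2.5% hematocrit) incubated with compounds 72 h at 37 C, 5% CO2. Lysis with saponin/Triton buffer containing SYBR Green I, overnight at room temperature in the dark; DNA fluorescence (485/535 nm) normalised to 0.29 uM artemisinin and DMSO.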

The nature of experiment [5]: qHTS profiling for inhibitors of Plasmodium falciparum (DD2) proliferation (AID 743323; call rule not given here). The note with it: lower = more inhibition; at 28.7 µM (top of the series). The essentials:
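Parasite DNA quantified by SYBR Green fluorescence (ex 485, em 535 nm) after saponin/Triton lysis and overnight dark incubation. Cultures: 0.3% parasitemia, 2.5% hematocrit, 72 h, 37 C; data scaled between DMSO and 0.29 uM artemisinin.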

Experiment [6] is described as follows: qHTS profiling for inhibitors of Plasmodium falciparum (HB3) proliferation (AID 743324).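 Further: 100% = DMSO vehicle wells and 0% = artemisinin-treated control wells.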 The note with it: Plasmodium falciparum HB3 blood-stage proliferation; at 28.7 µM (top of the series). The essentials: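 P. falciparum HB3 grown in erythrocytes (0.3% parasitemia, 2.5% hematocrit final) with compound for 72 h at 37 C, 5% CO2. Parasite DNA detected by SYBR Green after saponin/triton lysis overnight; normalized to 0.29 uM artemisinin and DMSO.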

Experiment [7] is described as follows: qHTS profiling of the MIPE4 collection as inhibitors of Plasmodium falciparum (DD2) proliferation (AID 743345; call rule not given here). Conditions: P. falciparum Dd2 in erythrocytes, SYBR Green DNA, 72 h; at 28.5 µM (top of the series). In short, it runs like this: as §1
Experiment [8] is described as follows: qHTS profiling of the MIPE4 collection as inhibitors of Plasmodium falciparum (HB3) proliferation (AID 743347; call rule not given here;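 further: plate controls were DMSO vehicle wells for no effect and artemisinin wells for full effect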). Conditions: P. falciparum HB3 in erythrocytes, SYBR Green DNA, 72 h; at 28.5 µM (top of the series). In short, it runs like this:
as §1

Experiment [9] in a line: qHTS assay for cell viability of HEK293 cells (AID 743288). Further: nearly all actives have a fitted effect of over 50% in size. Further: potency means the concentration at half of the fitted maximal effect. On max response: on the % scale 0 is the no-effect control and ±100 the full control effect. The note with it: ATP luminescence (CellTiter-Glo), 18 h; max response: stronger effect = lower value. The essentials: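 Environmental chemicals tested in qHTS format against parental HEK293 cells; 18 h treatment, 37 C; read-out ATP luminescence (CellTiter-Glo), 30 min RT development.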
Experiment [10] in a line: qHTS assay for cell viability of the p53RE-bla HCT-116 cell line (AID 743292). Further: on the % scale 0 is the no-effect control and ±100 the full control effect; nearly all actives have a fitted effect of over 55% in size. The essentials: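 Readout: CellTiter-Glo luminescence after 30 min RT. Treatment: compounds in DMSO, 16 h, 37 C. Cells: CellSensor p53RE-bla HCT-116, 4,000/well, preincubated 5 h.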

Values joined by “and” are separate entries in the source; they are usually repeats but may differ in a detail not shown here. Equal values may be shown once. Results filed as inconclusive are left out. Active and inactive are the calls of the source. Unless noted, the call rests on the fitted dose curve; in most records, active means well fitted curve in the direction sought with a large enough effect; inconclusive means small, poorly fitted or top-dose-only effect, or another doubt; inactive means no such curve, though single readings can be large; an effect the other way counts as inactive or inconclusive.

T1 sequence (P35557 whole entry, looked up): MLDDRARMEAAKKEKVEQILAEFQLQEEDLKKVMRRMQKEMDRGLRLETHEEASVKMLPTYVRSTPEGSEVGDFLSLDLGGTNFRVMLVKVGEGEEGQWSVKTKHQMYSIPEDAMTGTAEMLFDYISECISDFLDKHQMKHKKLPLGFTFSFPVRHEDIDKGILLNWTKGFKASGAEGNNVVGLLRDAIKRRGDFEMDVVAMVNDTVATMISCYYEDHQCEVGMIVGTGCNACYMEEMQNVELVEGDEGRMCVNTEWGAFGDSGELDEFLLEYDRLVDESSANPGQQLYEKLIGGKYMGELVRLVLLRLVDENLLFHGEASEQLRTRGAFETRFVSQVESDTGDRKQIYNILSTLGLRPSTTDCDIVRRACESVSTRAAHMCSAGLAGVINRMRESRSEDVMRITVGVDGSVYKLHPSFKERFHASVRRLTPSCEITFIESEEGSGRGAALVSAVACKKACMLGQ
T1 sequence (Q14397 whole entry, looked up): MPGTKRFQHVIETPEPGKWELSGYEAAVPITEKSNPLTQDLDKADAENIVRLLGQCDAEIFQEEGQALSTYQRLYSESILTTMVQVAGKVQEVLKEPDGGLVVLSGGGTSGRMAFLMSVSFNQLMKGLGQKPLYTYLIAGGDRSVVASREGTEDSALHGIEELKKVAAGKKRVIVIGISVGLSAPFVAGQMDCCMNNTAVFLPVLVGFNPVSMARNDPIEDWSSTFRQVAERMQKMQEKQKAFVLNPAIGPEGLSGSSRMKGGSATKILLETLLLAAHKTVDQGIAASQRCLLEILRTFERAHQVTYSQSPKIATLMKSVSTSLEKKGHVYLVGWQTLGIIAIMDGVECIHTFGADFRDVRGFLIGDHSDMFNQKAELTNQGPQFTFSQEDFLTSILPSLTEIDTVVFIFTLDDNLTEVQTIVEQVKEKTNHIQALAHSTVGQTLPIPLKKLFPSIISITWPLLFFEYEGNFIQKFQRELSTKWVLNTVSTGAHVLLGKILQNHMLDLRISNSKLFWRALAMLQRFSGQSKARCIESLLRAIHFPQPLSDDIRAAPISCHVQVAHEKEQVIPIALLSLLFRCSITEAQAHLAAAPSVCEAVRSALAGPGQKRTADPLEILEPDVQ

As for `Oc1ccc2[nH]cc(CCCCN3CC=C(c4ccccc4)CC3)c2c1`, in experiment [1], the max response was -6.56% (inactive).
Same read-out and setting: the result for `C[C@@H]1O[C@@H](O[C@@H]2C=C3CC[C@@H]4[C@H](CC[C@]5(C)[C@@H](c6ccc(=O)oc6)CC[C@]45O)[C@@]3(C)CC2)[C@H](O)[C@H](O)[C@H]1O` reads 11.2% (inactive); that for `C[N+]1(CCC(C(N)=O)(c2ccccc2)c2ccccc2)CCCCC1`, -5.02% (inactive).
On to `CC(C)(C)OC(=O)c1ncn2c1[C@@H]1CCCN1C(=O)c1c(Br)cccc1-2`, for which the max response in [1] was 3.06% (inactive).
Regarding `COc1ccc(OC)c(CC(C)N)c1` (stereo unspecified), the max response in [1] was -18.6% (inactive).
As to `CCCN(CCC)CCc1c[nH]c2ccccc12`, the max response in experiment [1] was -3.32% (inactive).
In the case of `c1cc2c(c(N3CCNCC3)c1)OCCO2`, the max response in [1] is -8.91% (inactive).
Same read-out and setting: the same measure for `CCN(Cc1ccc(Cl)nc1)/C(=C/[N+](=O)[O-])NC`: 8.58% (inactive).
Consider `C[C@@H]1CC[C@H]2[C@@H](C)C(=O)O[C@@H]3O[C@@]4(C)CC[C@@H]1[C@]32OO4`, for which the Potency in [1] is 0.132 µM (active).
In the case of `COc1ccc2[nH]cc(CCN(C(C)C)C(C)C)c2c1`, in experiment [1], the max response is -5.46% (inactive).
On the same count and under the same terms, the result for `C[C@]12CC[C@H]3[C@@H](CC=C4C[C@@H](O)CC[C@@]43C)[C@@H]1CC[C@@H]2O` reads -0.897% (inactive); that for `NC1(c2ccccc2)CCCCC1`, 3.42% (inactive); that for `CCC1(c2ccccc2)CCC(=O)NC1=O` (stereo unspecified), -3.28% (inactive).
Regarding `CC(Cc1ccc2c(c1)OCO2)NO` (stereo unspecified), in [1], the max response was -6.74% (inactive).
Regarding `O=C(O)c1nn(Cc2ccc(Cl)cc2Cl)c2ccccc12`, the result in [2] and in [3] was inactive. Moreover, the max response in experiment [1] was -7.97% (inactive) and 31% (inactive). Further, the remaining parasite growth % (stronger effect = lower value) in experiment [4] came to 86.6%. Besides, in experiment [5], the activity, percent of control worked out at 60.1%. Also, the remaining proliferation (% of control), lower = more inhibition in experiment [6] was 104%. In addition, the parasite growth remaining, % of DMSO control (lower = more inhibition) in experiment [7] came out at 99.8%. Further, in experiment [8], the growth, % of control stood at 81.1%.
On to `CCOC(=O)NC(C)(C)Cc1ccc(Cl)cc1`, for which, in experiment [1], the max response is -1.19% (inactive).
For `COP(=O)(OC)C(O)C(Cl)(Cl)Cl` (stereo unspecified), in experiment [9], the max response was -19.1% (inactive). In addition, the molecule was classed as inactive in experiment [10].
Turning to `CCOC(=O)NC(O)C(Cl)(Cl)Cl` (stereo unspecified), the max response in experiment [1] was 9.34% (inactive).
As to `CCC(=O)O[C@H]1CC[C@H]2[C@@H]3CCC4=CC(=O)CC[C@]4(C)[C@H]3CC[C@]12C`, the results for the max response in experiment [1] and in experiment [9] were 11.3% (inactive) and -26.1% (inactive), respectively. In addition, the molecule was called inactive in experiment [10].
With `NC(N)=NC(=O)c1nc(Cl)c(N)nc1N`, in experiment [7], the parasite growth remaining, % of DMSO control (lower = more inhibition) turned out to be 94%. In experiment [8], this molecule registered a growth, % of control of 87.1%.
On to `N#Cc1nn(-c2c(Cl)cc(C(F)(F)F)cc2Cl)c(N)c1S(=O)C(F)(F)F` (stereo unspecified), for which, in experiment [9], the max response is -24.4% (inactive). For the same molecule, in experiment [10], the call was inactive.
With `CCCCCCCCCCCC[N+](C)(C)CCOc1ccccc1`, the Potency in experiment [1] was 8.91 µM (active). Also, the call in experiment [10] was inactive.
As to `CCNc1nc(Cl)nc(NCC)n1`, the max response in experiment [1] was 2.85% (inactive); in experiment [9], -8% (inactive). In addition, in experiment [10], the molecule was called inactive.
Regarding `CC[n+]1c(-c2ccccc2)c2cc(N)ccc2c2ccc(N)cc21`, the Potency in experiment [1] was 1.41 µM (active) and 6.31 µM (active). Further, the molecule was classed as inactive in [10].
Regarding `O=c1n(Cl)c(=O)n(Cl)c(=O)n1Cl`, the max response in [1] is -4.5% (inactive); in experiment [9] it was 2.76% (inactive). Moreover, in experiment [10], the result was inactive.
As to `Clc1ccc(CSC(Cn2ccnc2)c2ccc(Cl)cc2Cl)cc1` (stereo unspecified), the Potency in experiment [1] was 3.98 µM (active).
Turning to `C[C@@H]1C[C@@H]([C@H](O)CC2CC(=O)NC(=O)C2)C(=O)[C@@H](C)C1`, the Potency in [1] is 2.82 µM (active); in [9], 126 nM (active). In addition, the call in experiment [10] was inactive. Further, in experiment [4], the remaining parasite growth % (stronger effect = lower value) is -0.0842%. Further, the activity, percent of control in experiment [5] turned out to be 0.342%. Besides, in experiment [7], the parasite growth remaining, % of DMSO control (lower = more inhibition) stood at 6.36%. Further, the growth, % of control in experiment [8] turned out to be 5.04%.
